Assay results taken from ChEMBL document CHEMBL4513216, “Probing the Open Global Health Chemical Diversity Library for Multistage-Active Starting Points for Next-Generation Antimalarials” (ACS Infect Dis, 2020).
Among all 68,000 compounds or so, about 2,700 (4%) showed an effect of 50% or more. Only a selection was taken, and strong results are over-represented in it overall.

tested on: Plasmodium berghei; assay: Screen against P. berghei liver stage (PbLuc), transformed with Luciferase, at 2uM; assay type: functional, HepG2; settings: tested at 2 uM

SMILES	INHIBITION [%]
O=C(NCc1ccccc1)c1nc2c(o1)CN(C(=O)c1cccnc1)C2	36.75
O=C1N(CC2CCCC2)CCC12CCN(c1ncc(F)cn1)CC2	61.15
COC1CCN(c2ccc(NC(=O)C3CC3)cc2C(F)(F)F)CC1	-1.71
Cc1n[nH]c(C)c1C1CCCN1C(=O)c1coc(Br)c1 (configuration not stated)	28.43
CCc1nc(CN2CCCN(C(=O)COCC3CC3)CC2)cs1	3.9
C[C@@H]1CN(Cc2ccccc2)CCN1C(=O)NCc1nccs1	14.83
O=C(NC1CC1)N1CCN(c2cnccn2)CC1	11.24
CS(=O)(=O)N1CC2(CCN(C(=O)c3ccncc3)CC2)c2ccccc21	9.53
O=C(NC1CCc2[nH]c(=O)ccc2C1)C1CCOCC1 (configuration not stated)	0.79
CSCC(=O)N1CCOC(c2nc(C(C)(C)C)n[nH]2)C1 (configuration not stated)	-17.77
CCS(=O)(=O)N1CC[C@@H]2[C@H](CC1)N(CC(C)C)CCS2(=O)=O	40.5
CNC(=O)c1cccc(CNC(C)c2cc(C)ccc2OC(F)F)c1 (configuration not stated)	25.55
CC(C)c1nccn1C1CCCN(C(=O)c2ccc3c(c2)COC3)C1 (configuration not stated)	54.28
CCC(C)(C)NC(=O)Cn1nnc(CN(C)C(=O)c2ccccc2)n1	2.49
CN(C)CCNC(=O)[C@H]1C[C@H]2CN(C(=O)NC3CCCC3)C[C@@H]1O2	43.87
Cc1ccc(-c2ncc(C(=O)N3CCCN4CCC[C@H]4C3)c(O)n2)cc1	32.26
Cn1nc(C(=O)N2CCC(Oc3ccc(C#N)cn3)CC2)ccc1=O	37.08
Fc1ccc(OCCCN2CCOC(Cn3cncn3)C2)cc1 (configuration not stated)	-20.71
c1ccc(-c2cccc(-c3ccn(CCN4CCCCC4)n3)c2)nc1	63.1
CCN(Cc1cnn(C)c1)C[C@H]1CC[C@@H](Cc2ccc(CO)cc2)O1	36.78
CCc1c(C)nc(SCc2ccccn2)[nH]c1=O	50.67
CN1CCN([C@@H]2CN(C(=O)c3cc4cccc(F)c4[nH]3)C[C@H]2O)CC1	-17.65
Cc1cnn(CC2CN(Cc3nnc(C(C)C)o3)CCO2)c1 (configuration not stated)	-11.91

SMILES	INHIBITION [%]
COCC1CN(Cc2ccc(C)o2)Cc2cnn(CC3CCOCC3)c21 (configuration not stated)	-24.39
Cc1c(C(C)NC2CSCCSC2)cnn1-c1ccc(F)cc1F (configuration not stated)	81.59
COCCNC(=O)N1CCN(C(=O)Cc2ccccc2F)CC1	1.06
CN(C(=O)C1CCOCC1)[C@@H]1CCC[C@@H](N2CCCC2)[C@@H]1O	-29.66
O=C([C@H]1CCCN1)N1CC2(CCNCC2)c2cc(Cl)ccc21	0.57
CC(CO)NS(=O)(=O)c1cccc(C(C)C)c1 (configuration not stated)	60.13
O=C(c1cnc(-c2cnccn2)s1)N1CCCC(n2cccn2)C1 (configuration not stated)	35.65
Cc1nc(CC(=O)N2CCc3nnc(N(C)C)cc3C2)cs1	1.6
Cc1cccc(C(=O)NCc2ccc(N3CCCCCC3)nc2)n1	-26.87
O=C(CC1CCCCC1)N1C[C@@H]2CC[C@H]1CN(Cc1cccnc1)C2	9.56
Cn1ccnc1C(=O)N1CCOC(Cc2ccccc2Cl)C1 (configuration not stated)	61.99
Cc1cc(CC(=O)NC2CCCN(Cc3ccccc3)C2=O)n[nH]1 (configuration not stated)	-8.63
CC(C)Nc1cccc(CC2CCN(S(C)(=O)=O)CC2)n1	52.82
CNC(=O)CN1C(=O)CN(C(=O)COC)CCC(OC)c2ccccc21 (configuration not stated)	-8.2
Cc1nc([C@H]2C[C@@H]3CCN(Cc4cnn(C)c4)C[C@H]3O2)sc1C	-19.14
CC(C)(C)NC(=O)c1ccn(COc2c(Cl)cccc2Cl)n1	31.42
CN1CCN(c2ccccc2NC(=O)NCCc2ccccc2)CC1	-10
Cc1nccn1C1CCCN(C(=O)CCc2nc(C(C)C)no2)C1 (configuration not stated)	21.71
Cc1ccc(NC2CCN(C(=O)Cc3c(C)noc3C)CC2)nn1	-25.13
COc1ccc(C)c2c1N(C(=O)c1ccc3nnc(C)n3c1)CCC2	61.06
CCC(CC)c1cc(CNC(=O)N2CCC[C@@H]2CO)on1	-1.89
O=c1oc(-c2cccs2)nn1CC(O)c1ccccc1F (configuration not stated)	34.89
Cc1ccc(NC2CCN(C(=O)c3ccc(C)o3)CC2)nn1	-47.54

SMILES	INHIBITION [%]
Cn1nc2c(cc1=O)CN(Cc1nnc(-c3ccco3)o1)CC2	-32.49
Cc1cc(C)cc(OCC(=O)NC2CCN(S(C)(=O)=O)CC2)c1	-50.23
Cc1nc(O)c2nnn(C[C@H]3CCCN3C(=O)c3ccccc3F)c2n1	33.64
COc1ccccc1CNC1(CCO)CCOCC1	13.12
CC(C)NC(=O)N1CCc2onc(C(=O)Nc3cccnc3)c2C1	18.87
O=C(Cn1cc(-n2cccc2)cn1)NCC1CCC1	-28.99
CN1CCN(C(=O)C2CCN(c3cccnn3)C2)CC1 (configuration not stated)	33.64
Cc1cc(NC(=O)CNC2CCc3ncnn3C2)no1 (configuration not stated)	8.42
c1ccc(CN2CCC3(CC2)CC(Nc2nccs2)CO3)nc1 (configuration not stated)	-14.97
COCCN1C=NC2(CCC(C(=O)Nc3ccc(C)cc3)CC2)C1=O (configuration not stated)	-76.06
Cc1cc(C)n(C2CN(CC(O)c3ccc(S(C)(=O)=O)cc3)C2)n1 (configuration not stated)	-3.06
NC(=O)c1cc(C2CCCN(Cc3ccc4c(c3)OCCO4)C2)n[nH]1 (configuration not stated)	-16.03
Cc1ccc(CCNC(=O)NCc2cccc(OC(F)F)c2)cn1	-16.71
Cc1ncc(CNC(=O)CCc2c(C)noc2C)c(C2CCCN2C)n1 (configuration not stated)	58.18
CCc1ccc(CN2CCc3ncnc(N4CCOCC4)c3CC2)o1	-21.37
CCOC(=O)CCNC(=O)N1CCOC(Cc2cccc(OC)c2)C1 (configuration not stated)	25.37
CNC(=O)CCS(=O)(=O)Cc1cc(Cl)c2c(c1)OCCCO2	19
Cc1nc(CCN(C)C(=O)CN2CCCCCC2)no1	51.9
CCCn1nccc1S(=O)(=O)N1CCC2(CCCN(C(C)C)C2=O)C1 (configuration not stated)	38.67
Cn1cc(CN2C[C@H](N3CCOCC3)[C@@H]3OCCC[C@@H]32)cn1	-3.36
Cc1ccnn1CC(=O)N1CCN(C2CCc3ccccc3C2)CC1 (configuration not stated)	46.02
